# Screens: PubChem, several laboratories
# Compounds with a hit are over-represented: about 8.9% of the library has one in this group of screens.
# D1 allo mod: allosteric modulators of human D1 dopamine receptor; P21728; HEK293 D1, CRE-luciferase, dopamine EC30 potentiation; actives deviate in either direction; B-score at 10 µM; 58,000 compounds, 5.9% hits; AID 641;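 active means luminescence count or its row- and column-corrected plate score outside the 99.7% band of the plate's sample wells, on either side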
# Target sequence (P21728 whole entry, looked up): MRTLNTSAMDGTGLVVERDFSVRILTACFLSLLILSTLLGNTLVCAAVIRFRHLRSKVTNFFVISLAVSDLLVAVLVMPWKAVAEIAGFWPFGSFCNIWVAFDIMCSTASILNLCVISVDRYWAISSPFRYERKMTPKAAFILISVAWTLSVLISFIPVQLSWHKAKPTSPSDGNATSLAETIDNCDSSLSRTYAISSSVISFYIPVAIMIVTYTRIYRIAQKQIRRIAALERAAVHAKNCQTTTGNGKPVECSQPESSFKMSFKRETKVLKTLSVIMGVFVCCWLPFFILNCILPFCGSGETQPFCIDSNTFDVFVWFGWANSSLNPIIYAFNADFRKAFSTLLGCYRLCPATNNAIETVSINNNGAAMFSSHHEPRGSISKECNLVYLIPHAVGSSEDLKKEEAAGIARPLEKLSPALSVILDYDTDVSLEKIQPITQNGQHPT
# WNV NS2B-NS3 inh: blocks West Nile virus NS2B-NS3 protease activity; z-score (concentration not given with the values); P06935; 65,000 compounds, 0.18% hits; WNV NS2B-NS3 protease, fluorogenic substrate Ex360/Em465; stronger effect = lower value; AID 577; in the data active means z-score below about -3
# M1 antag: M1 muscarinic receptor (rat) antagonism; P08482; CHO-M1 cells, Fluo-4 calcium, ACh EC80 antagonist mode; stronger effect = lower value; B-score at 10 µM; 64,000 compounds, 3.4% hits;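 active means calcium fluorescence response, raw or row-and-column corrected B-score, differing from the plate sample mean either way at a set confidence level, mostly lower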
# M1 ag: M1 muscarinic receptor agonism; CHO-M1 cells, Fluo-4 calcium fluorescence, agonist mode; stronger effect = higher value; B-score at 10 µM; 64,000 compounds, 3% hits;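 active means fluorescence rise, raw or as B-score row- and column-corrected plate score, outside the 99.7% band of its plate's samples, either direction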
# Htt clearance: compounds clearing mutant huntingtin protein; HeLa Exon1htt(103Q)mCFP, aggregate imaging; zero = plate's median compound well; inhibition, % at 1.5 µM; 47,000 compounds, 0.42% hits; AID 853;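 active means inhibition of aggregate fluorescence above about 70%, also judged a hit by eye on the cell image, limit read from the data, passing the limit was not always enough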;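 further: cells exposed to compound for three days before fixation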
# M1 antag conf: confirmation of rat M1 muscarinic receptor antagonists. CHO-M1 cells, Fluo-4 calcium, ACh EC80 antagonism; stronger effect = lower value. calcium response (max-min fluorescence) at 10 µM. AID 677. 1,700 compounds, 43% hits. shares compounds with M1 antag;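 active means calcium response below the same-plate mean of wells given acetylcholine alone at its 80%-effect dose, minus 3 SD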;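 further: raw fluorescence intensity difference in arbitrary instrument units and not normalized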
# mGluR4 antag: selectivity test for M1 antagonists: human mGluR4 receptor; shares compounds with M1 antag; CHO-mGluR4 calcium flux, Fluo-4 fluorescence, glutamate EC80; stronger effect = lower value; AID 678; fluorescence response (max-min) at 10 µM; 1,700 compounds, 0.9% hits;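 active means fluorescence response below the plate's average for near-maximal glutamate wells, less 3 SD of those wells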;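 further: raw unnormalized fluorescence span taken in the window right after glutamate addition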
# * marks the source's active call; other numbers are inactive results; x = no result shown.
SMILES,D1 allo mod,WNV NS2B-NS3 inh,M1 antag,M1 ag,Htt clearance,M1 antag conf,mGluR4 antag
Cn1c(=O)c2c(SCc3c(F)cccc3Cl)nc(CC(C)(C)C)nc2n(C)c1=O,x,x,x,x,-40,x,x
COc1cccc(CNC(=O)C2CCN(S(=O)(=O)c3ccc(F)cc3)CC2)c1,-0.78,-0.39,-0.014,-0.3,-25,x,x
CCn1c(C2CC(=O)N(c3ccc(C)c(C)c3)C2)nc2ccccc21 (stereo not given),-0.24,1.2,-0.35,0.81,x,x,x
O=C(NCCc1cn2ccsc2n1)C1CCCCC1,-0.32,-1.4,0.34,0.02,-2,x,x
Cc1ccc(N=Cc2c(O)n(-c3cc(Cl)ccc3N3CCOCC3)c(=O)c3ccccc23)cc1C,x,x,x,x,-21,x,x
CCN(CC)CCCn1c(C)cc2c(c1=O)C(c1cccc(Cl)c1)C(C#N)=C(N)O2 (stereo not given),-1.6,-2,-4.9*,-0.55,-10,644,227
CC1CCCCN1CCCNC(=O)C1CCN(c2nc3ccccc3o2)CC1 (stereo not given),-0.36,0.58,-4.1*,-0.38,x,67*,242
COc1ccccc1CN(Cc1ccco1)S(=O)(=O)c1ccc(-n2cnnn2)c(OC)c1,x,-0.3,x,x,x,x,x
C=C(C)C(C)(C#CCN1CCCC1)OC(C)=O (stereo not given),-0.67,2.4,-1.5*,-1.3,x,526*,182
O=c1cc(-c2c(F)c(F)c(F)c(F)c2F)oc2c(F)c(F)c(F)c(F)c12,-0.39,-0.49,-0.16,-0.11,x,x,x
CCN1CCN(c2cc(C)c3cc(NC(=O)c4ccc5c(c4)OCO5)ccc3n2)CC1,-5*,0.08,-2.6*,-0.036,x,502*,214
CC12CC(c3ccccc3O1)C(C(=O)NCc1ccccc1)C(=O)N2 (stereo not given),-0.9,-0.85,-0.027,0.49,52,x,x
CC(=O)N(C)C1(c2nnnn2CCOC(=O)Nc2cccc3ccccc23)CCCC1,0.11,0.35,0.016,0.51,52,x,x
Cc1cc2nc(C)n(CCCNC(=O)Nc3ccc(C#N)cc3)c2cc1C,-1.5,0.0088,-10*,-0.79,-6,135*,210
CCOC(=O)c1[nH]c2ccc(OCC)cc2c1NC(=O)CN1CCN(c2ccccn2)CC1,1.2,0.31,-2.5*,1,x,581,198
CCOc1cc(C(=O)N2CCN(c3ccc(C(C)=O)cc3)CC2)cc(OCC)c1OCC,0.4,0.24,-0.73,1.9,x,x,x
CCc1cccc(NC(=O)CCSCCC(=O)Nc2cccc(CC)c2)c1,x,x,x,x,3,x,x
CCOC(=O)c1ccc(NC(=O)CSc2nccn2C)cc1,-0.76,-0.46,-3.3*,-0.23,x,623,229
Cc1noc(C)c1S(=O)(=O)Nc1ccc(C(=O)N2CCN(c3ccc(Cl)cc3)CC2)cc1,-3.7*,0.74,-2.4*,2.9,x,487,233
COc1ccc(CNC(=O)NCc2ccc(OC)c(OC)c2)cc1OC,x,0.83,-2.4*,-1.4,x,524,206
O=C(OCn1nnc2ccccc2c1=O)c1cn(-c2ccccc2)nc1-c1cccnc1,x,0.23,-0.93,1.1,x,x,x
O=C1c2cccnc2C(=O)N1Cc1ccco1,-1.4,-0.61,0.29,0.69,x,x,x
CCN(CC)C(=O)C1CCCN(C/C=C/c2ccccc2)C1 (stereo not given),-1.5,0.66,-2.7*,4,63,566,240
CCOC(=O)Nc1ccc2c(c1)N(C(=O)N1CCN(C)CC1)c1ccccc1S2,0.0077,0.5,-15*,0.041,21,14*,268
O=C(c1ccco1)N1CCN(CCCCN2C(=O)c3ccccc3C2=O)CC1,1.7,0.19,-1.4*,-0.47,-9,637,227
CCN(CC)CCN1C(=O)C2C3c4ccccc4C(c4ccccc43)C2C1=O (stereo not given),-0.61,2.8,-3.6*,-0.0039,x,561,271
COc1ccc(-c2cc(C(F)(F)F)nc(N3CCOCC3)n2)cc1OC,x,-0.9,1.2,-0.6,11,x,x
C=C1C(C(=O)N2CCOCC2)C1C(=O)N1CCOCC1 (stereo not given),0.19,-0.08,-0.064,0.41,x,x,x
CCOC(=O)Cn1nc(Cc2ccccc2)c2ccccc2c1=O,x,x,x,x,-69,x,x
C/C(=C\C(=O)c1ccc(Br)cc1)NCc1ccc(C)cc1,x,x,x,x,15,x,x
